Test results as given in PubChem BioAssay AID1159580 (chemical genetic matrix, 2015).
Hit rate of the full screen: of about 5,500 compounds, about 2,000 (36%) were called active. Roughly 18% stayed inconclusive and do not appear here. No stated cut-off is given here; in the data, active means normalized growth mostly below about 0.91 (no sharp cut-off); inconclusive means no clear call, values can overlap the other calls; inactive means mostly above about 0.92. The list shows a part of the results.

Assay: chemical genetic growth profiling, strain panel (AID 1159580);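 further: tested at 20 µM; growth read once vehicle control cultures reached saturation at 30 °C; 1 = growth at the plate median or of vehicle wells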
Conditions: S. cerevisiae deletion strains, growth OD

Measured: normalized growth

CC1(C)S[C@@H]2[C@H](NC(=O)[C@H](C(=O)O)c3cccs3)C(=O)N2[C@H]1C(=O)O
inactive: locus YAL021C, strain ccr4, stronger effect = lower value 0.996 | locus YAL026C, strain drs2, stronger effect = lower value 1.02 | locus YAL030W, strain snc1, stronger effect = lower value 1.01 | locus YBL061C, strain skt5, stronger effect = lower value 1.01 | locus YBR009C, strain hhf1, stronger effect = lower value 1.03 | locus YBR023C, strain chs3, stronger effect = lower value 1.01 | locus YBR171W, strain sec66, stronger effect = lower value 1.03 | locus YBR231C, strain swc5, stronger effect = lower value 1.02 | locus YBR279W, strain paf1, stronger effect = lower value 1.01 | locus YCL011C, strain gbp2, stronger effect = lower value 1.01 | locus YCL016C, strain dcc1, stronger effect = lower value 0.998 | locus YCL061C, strain MRC1, stronger effect = lower value 1.01 | locus YCL069W, strain vba3, stronger effect = lower value 0.999 | locus YCR088W, strain abp1, stronger effect = lower value 0.996 | locus YDL005C, strain med2, stronger effect = lower value 1.01 | locus YDL040C, strain nat1, stronger effect = lower value 0.999 | locus YDR001C, strain nth1, stronger effect = lower value 1 | locus YDR069C, strain doa4, stronger effect = lower value 1.04 | locus YDR137W, strain rgp1, stronger effect = lower value 1.02 | locus YDR159W, strain sac3, stronger effect = lower value 1.01 | locus YDR195W, strain ref2 1.02 | locus YDR297W, strain sur2, stronger effect = lower value 1.01 | locus YDR334W, strain swr1, stronger effect = lower value 1 | locus YDR335W, strain msn5, stronger effect = lower value 1.01 | locus YDR392W, strain spt3, stronger effect = lower value 1.01 | locus YEL003W, strain gim4, stronger effect = lower value 1.01 | locus YEL037C, strain rad23, stronger effect = lower value 0.973 | locus YEL061C, strain CIN8 (second series), stronger effect = lower value 0.991 | locus YER015W, strain faa2, stronger effect = lower value 1.01 | locus YER016W, strain bim1, stronger effect = lower value 1 | locus YER111C, strain swi4, stronger effect = lower value 1.01 | locus YER155C, strain BEM2 (second series), stronger effect = lower value 1.04 | locus YFR010W, strain ubp6, stronger effect = lower value 1 | locus YGL167C, strain pmr1, stronger effect = lower value 1.01 | locus YGL173C, strain kem1, stronger effect = lower value 1.01 | locus YGL227W, strain vid30, stronger effect = lower value 1 | locus YGL240W, strain doc1, stronger effect = lower value 1.04 | locus YGL253W, strain hxk2, stronger effect = lower value 0.998 | locus YHR013C, strain ard1, stronger effect = lower value 1.03 | locus YHR027C, strain rpn1, stronger effect = lower value 1 | locus YHR030C, strain SLT2, stronger effect = lower value 1.01 | locus YHR079C, strain IRE1, stronger effect = lower value 1.02 | locus YHR142W, strain chs7, stronger effect = lower value 0.957 | locus YJL092W, strain hpr5, stronger effect = lower value 1 | locus YJL095W, strain BCK1 (second series), stronger effect = lower value 1 | locus YJL095W, strain BCK1, stronger effect = lower value 0.974 | locus YJL115W, strain asf1, stronger effect = lower value 1 | locus YJL129C, strain trk1, stronger effect = lower value 1.01 | locus YJL154C, strain vps35, stronger effect = lower value 0.999 | locus YJL164C, strain tpk1, stronger effect = lower value 0.999 | locus YJL166W, strain qcr8, stronger effect = lower value 1.01 | locus YJL187C, strain SWE1, stronger effect = lower value 1.02 | locus YJR066W, strain TOR1, stronger effect = lower value 0.952 | locus YKL160W, strain elf1, stronger effect = lower value 1.01 | locus YKR026C, strain gcn3, stronger effect = lower value 0.991 | locus YKR091W, strain srl3, stronger effect = lower value 1.01 | locus YLL001W, strain dnm1, stronger effect = lower value 0.999 | locus YLL026W, stronger effect = lower value 1.01 | locus YLL041C, strain sdh2, stronger effect = lower value 1.01 | locus YLR027C, strain aat2, stronger effect = lower value 1.01 | locus YLR113W, strain HOG1, stronger effect = lower value 0.971 | locus YLR221C, strain rsa3, stronger effect = lower value 0.989 | locus YLR258W, strain gsy2, stronger effect = lower value 1.02 | locus YLR262C, strain YPT6 (second series), stronger effect = lower value 0.996 | locus YLR320W, strain mms22, stronger effect = lower value 1.01 | locus YLR342W, strain FKS1, stronger effect = lower value 1.01 | locus YLR357W, strain rsc2, stronger effect = lower value 1.07 | locus YLR370C, strain arc18, stronger effect = lower value 1.01 | locus YLR384C, strain iki3, stronger effect = lower value 0.994 | locus YML120C, strain ndi1, stronger effect = lower value 1.01 | locus YMR058W, strain fet3, stronger effect = lower value 1.02 | locus YMR125W, strain sto1, stronger effect = lower value 1.03 | locus YMR129W, stronger effect = lower value 1 | locus YMR205C, strain PFK2, stronger effect = lower value 1.03 | locus YMR231W, strain pep5, stronger effect = lower value 1.01 | locus YNL071W, strain lat1, stronger effect = lower value 1.01 | locus YNL183C, strain NPR1, stronger effect = lower value 0.96 | locus YNL209W, strain ssb2, stronger effect = lower value 1.01 | locus YNL248C, strain rpa49, stronger effect = lower value 0.991 | locus YNL322C, strain KRE1 (second series), stronger effect = lower value 1.01 | locus YNR049C, strain mso1, stronger effect = lower value 0.994 | locus YOR001W, strain rrp6, stronger effect = lower value 1 | locus YOR070C, strain gyp1, stronger effect = lower value 0.999 | locus YOR080W, strain dia2, stronger effect = lower value 1.02 | locus YOR083W, strain WHI5, stronger effect = lower value 1 | locus YOR106W, strain vam3, stronger effect = lower value 1 | locus YOR231W, strain MKK1, stronger effect = lower value 1.02 | locus YOR265W, strain rbl2, stronger effect = lower value 0.998 | locus YOR270C, strain vph1, stronger effect = lower value 1 | locus YOR290C, strain snf2, stronger effect = lower value 1.01 | locus YPL051W, strain arl3, stronger effect = lower value 1 | locus YPL078C, strain atp4, stronger effect = lower value 0.989 | locus YPL106C, strain sse1, stronger effect = lower value 1.03 | locus YPL240C, strain hsp82, stronger effect = lower value 0.986 | locus YPL256C, strain CLN2, stronger effect = lower value 1.03
